# Calls of active or inactive are those of the source. How the source made its calls: active means hit-call score of the fitted dose curve at least 0.9, where 1 is the maximum; inactive means score below 0.9.
# Assay: ATG_SREBP_CIS: Attagene CIS-FACTORIAL HepG2 Assay for human Sterol Regulatory Element Binding (SREBP) (AID 2282962)
# Conditions: HepG2 Attagene cis-factorial SREBP reporter, mRNA; actives raise or lower the signal
# Procedure: ATG_CIS is a cell-based, multiplexed-readout assay that uses HepG2, a human liver cell line, with measurements taken at 24 hours after chemical dosing in a 24-well plate.ATG_SREBP_CIS is one of 52 assay component(s) measured or calculated from the ATG_CIS assay. It is designed to make measurements of mRNA induction, a form of inducible reporter, as detected with fluorescence intensity signals by Reverse transcription polymerase chain reaction (RT-PCR) and Capillary electrophoresis technology.Data from the assay component ATG_SREBP_CIS was analyzed into 1 assay endpoint. This assay endpoint, ATG_SREBP_CIS, was analyzed with bidirectional fitting relative to DMSO as the negative control and baseline of activity. Using a type of inducible reporter, measures of mRNA for gain or loss-of-signal activity can be used to understand the reporter gene at the transcription factor-level as they relate to the gene SREBF1. Furthermore, this assay endpoint can be referred to as a primary readout, because this assay has produced multiple assay endpoints where this one serves a reporter gene function. To generalize the intended target to other relatable targets, this assay endpoint is annotated to the dna binding intended target family, where the subfamily is basic helix-loop-helix leucine zipper.
# Human liver HepG2 cells are transiently transfected with multiple reporter transcription units (MRTUs) in 6-well plates using FuGene 6 reagent (Roche; 3 ml FuGene/1 mg DNA). The MRTU constructs are regulated by a cis-regulating element (promoter). […] A major difference between the CIS and TRANS system is that in CIS activities of endogenous TFs are measured, whereas the TRANS assay evaluates changes in activities of exogenous, chimeric NR-Gal4 proteins. […] At the end of 24 hour incubation, total RNA was isolated using TriZol reagent (Invitrogen). The isolated RNA is then reverse-transcribed using oligo(dT) primer and Mo-MLV reverse transcriptase (Invitrogen) with DNAse I (Ambion) treatment for 30 min. The one-tenth of the produced cDNA was amplified by PCR using Taq DNA polymerase (Invitrogen) and two reporter sequence-specific primers. The PCR products were fluorescently labeled by primer extension with 6-arboxyfluorescein (6-FAM) 5'-labeled reporter sequence-specific primer (2 min at 95 C, 20 s at 68 C and 10 min at 72 C) and these products were digested with 5U of HpaI (New England Biolabs) for 2h at 37 C. The fragments were purified using Qiaquick PCR columns (Qiagen), analyzed on an ABI 3130xL genetic analyzer (Applied Biosystems) with peak positions identified by using a set of X-rhodamine (ROX)-labeled MapMarker1000 molecular weight standards (BioVentures). The raw capillary electrophoresis data was processed using Attagraph software (Attagene).
SMILES,outcome,AC50
CCOP(=O)(OCC)Oc1cc(C)nc(C(C)C)n1,inactive,
CC[C@H](C)[C@H]1O[C@]2(C=C[C@@H]1C)C[C@@H]1C[C@@H](C/C=C(\C)[C@@H](O[C@H]3C[C@H](OC)[C@@H](O[C@H]4C[C@H](OC)[C@@H](NC)[C@H](C)O4)[C@H](C)O3)[C@@H](C)/C=C/C=C3\CO[C@@H]4[C@H](O)C(C)=C[C@@H](C(=O)O1)[C@]34O)O2,inactive,
CCOP(=S)(OCC)SCCSCC,,29.5 µM (active)
CCCSP(=O)(OCC)SCCC,inactive,
CSC1=N[C@@](C)(c2ccccc2)C(=O)N1Nc1ccccc1,inactive,
COc1ccc(C(=CC(=O)N2CCOCC2)c2ccc(Cl)cc2)cc1OC,inactive,
CCC(=O)Nc1ccc(Cl)c(Cl)c1,,50 µM (active)
O=c1ccc(=O)[nH][nH]1,inactive,
CON=C(C(=O)OC)c1ccccc1CON=C(C)c1cccc(C(F)(F)F)c1,inactive,
COP(=O)(OC)SCn1c(=O)oc2cc(Cl)cnc21,inactive,
CN(C)NC(=O)CCC(=O)O,inactive,
CCc1cccc(C)c1N(C(=O)CCl)C(C)COC (stereo not given),inactive,
COc1cc(OC)nc(Sc2cccc(Cl)c2C(=O)O)n1,inactive,
COP(=O)(NC(C)=O)SC (stereo not given),inactive,
CC(Oc1cccc(Cl)c1)C(=O)O (stereo not given),inactive,
Cc1ccn2nc(S(=O)(=O)Nc3c(F)cccc3F)nc2n1,inactive,
CN(C)C(=O)Nc1cccc(C(F)(F)F)c1,inactive,
CCC(=NOC/C=C/Cl)C1=C(O)CC(C2CCOCC2)CC1=O (stereo not given),inactive,
CC(COc1ccc(Oc2ccccc2)cc1)Oc1ccccn1 (stereo not given),inactive,
CCc1cnc(C2=NC(C)(C(C)C)C(=O)N2)c(C(=O)O)c1 (stereo not given),inactive,

SMILES,outcome,AC50
CCc1cccc(CC)c1N(COC)C(=O)CCl,inactive,
CCOP(=S)(OCC)Oc1ccc2c(C)c(Cl)c(=O)oc2c1,inactive,
CC(C)=CC1C(C(=O)OCN2C(=O)C3=C(CCCC3)C2=O)C1(C)C (stereo not given),,65.2 µM (active)
CCOP(=O)(NC(C)C)Oc1ccc(SC)c(C)c1 (stereo not given),,19.6 µM (active)
CCCCSP(=O)(SCCCC)SCCCC,,20.1 µM (active)
C[Si](Cn1cncn1)(c1ccc(F)cc1)c1ccc(F)cc1,,13.9 µM (active)
FC(F)C(F)(F)OCC(Cn1cncn1)c1ccc(Cl)cc1Cl (stereo not given),,13.2 µM (active)
CN1COCN(Cc2cnc(Cl)s2)C1=N[N+](=O)[O-],inactive,
COP(=O)(OC)C(O)C(Cl)(Cl)Cl (stereo not given),inactive,
CCC(CC)Nc1c([N+](=O)[O-])cc(C)c(C)c1[N+](=O)[O-],inactive,
CSc1nnc(C(C)(C)C)c(=O)n1N,inactive,
CCOP(=S)(Oc1cnc(C(C)(C)C)nc1)OC(C)C (stereo not given),,23.2 µM (active)
O=[N+]([O-])c1cc(C(F)(F)F)c(Cl)c([N+](=O)[O-])c1Nc1ncc(C(F)(F)F)cc1Cl,inactive,
CNC(=O)Oc1cccc2c1OC(C)(C)O2,inactive,
Nc1c(Cl)cc([N+](=O)[O-])cc1Cl,inactive,
Cc1cc(C2CC2)nc(Nc2ccccc2)n1,,12.6 µM (active)
CCOC(=O)COc1cc(-c2nn(C)c(OC(F)F)c2Cl)c(F)cc1Cl,inactive,
CCCCOC(=O)[C@@H](C)Oc1ccc(Oc2ccc(C#N)cc2F)cc1,inactive,
CCCSP(=O)(OCC)Oc1ccc(Br)cc1Cl (stereo not given),,1.31 µM (active)
C=C(C)[C@H]1Cc2c(ccc3c2O[C@@H]2COc4cc(OC)c(OC)cc4[C@@H]2C3=O)O1,,0.00445 µM (active)

# — PubChem BioAssay (EPA / NIEHS)
